Assay in all cases: qHTS profiling for inhibitors of Plasmodium falciparum proliferation (AID 504749); also: nearly all actives have a fitted effect of over 60% in size
Holding throughout (conditions): P. falciparum in erythrocytes, SYBR Green DNA, 72 h; series mostly up to 28.7 µM
On the technique in general: qHTS replaces the single test concentration by a dilution series.

For experiment [1], the system named is DIV17. Put shortly:
(§1)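 Parasite proliferation within erythrocytes, 72 h exposure. Endpoint: SYBR Green I fluorescence after overnight lysis at room temperature. Controls: 0.29 uM artemisinin, DMSO.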

Experiment [2] concerns DIV30. Put shortly: as §1
The subject of experiment [3] is Dd2. Put shortly:
as §1

Experiment [4] concerns ECU. Put shortly: as §1
In experiment [5] the test system is FAB9. Put shortly:
as §1

Experiment [6] relates to GB4. Put shortly:
as §1

Experiment [7] deals with HB3. Put shortly:
as §1

Experiment [8] concerns ICS. Put shortly:
as §1

Experiment [9] relates to JCK. Put shortly:
as §1

The subject of experiment [10] is N140. Put shortly: as §1
In experiment [11] the test system is P93_24. Put shortly:
as §1

Experiment [12] has as its system P94_40. Put shortly: as §1
In experiment [13] the test system is PAD. Put shortly:
as §1

Experiment [14] deals with PC15. Put shortly:
as §1

Experiment [15] concerns PC26. Put shortly:
as §1

In experiment [16] the test system is PC49. Put shortly:
as §1

For experiment [17], the system named is SC27B. Put shortly:
as §1

The subject of experiment [18] is TAB109. Put shortly: as §1
For experiment [19], the system named is TAB113. Put shortly:
as §1

The subject of experiment [20] is TAB165. Put shortly: as §1

The structures appear in SMILES notation. Records with an inconclusive call do not appear. Active and inactive are the calls of the source. Calls follow the shape of the dose curve; as a rule, active = well fitted inhibition curve with a large enough effect; inconclusive = small, poorly fitted or top-dose-only effect; inactive = flat fitted curve, though single readings scatter.
Potency is read from the fitted curve at half-maximal effect.

Consider `CCCc1cc(C(N)=S)ccn1`, for which the Potency result in experiment [1], in experiment [2], in experiment [3], in experiment [4], in experiment [5] and in experiment [6] was “inactive” throughout. For the same compound, the Potency result in experiment [7], in experiment [8], in experiment [9], in experiment [10], in experiment [11] and in experiment [12] was “inactive” in each case. The Potency result in [13], in [14], in experiment [15], in [16], in experiment [17] and in experiment [18] was “inactive” throughout. For the same compound, the Potency result in experiment [19] and in experiment [20] was “inactive” each time.
As to `Cc1cccc(N(C)C(=S)Oc2ccc3ccccc3c2)c1`, the Potency result in [1], in experiment [2], in experiment [3], in experiment [4], in experiment [5] and in experiment [6] was “inactive” throughout. Also, the Potency result in experiment [7], in experiment [8], in experiment [9], in [10], in experiment [11] and in experiment [12] was “inactive” in each case. For the same compound, the Potency result in experiment [13], in experiment [14], in experiment [15], in [16], in experiment [17] and in experiment [18] was “inactive” throughout. Further, the Potency entry in [19] and in experiment [20] was “inactive” throughout.
For the compound `Cc1cccc(Nc2ccncc2S(=O)(=O)NC(=O)NC(C)C)c1`, the Potency result in experiment [1], in experiment [2], in experiment [3], in [4], in experiment [5] and in [6] was “inactive” each time. In addition, the Potency entry in experiment [7], in experiment [8], in experiment [9], in [10], in [11] and in [12] was “inactive” throughout. The Potency entry in experiment [13], in experiment [14], in experiment [15], in experiment [16], in [17] and in experiment [18] was “inactive” throughout. Further, the Potency result in experiment [19] and in experiment [20] was “inactive” in each case.
On to `COc1nc(N)nc2c1ncn2[C@@H]1O[C@H](CO)[C@@H](O)[C@@H]1O`, for which the Potency result in [1], in experiment [2], in [3], in [4], in experiment [5] and in [6] was “inactive” each time. The Potency entry in experiment [7], in experiment [8], in experiment [9], in experiment [10], in [11] and in experiment [12] was “inactive” each time. Moreover, the Potency entry in experiment [13], in experiment [14], in experiment [15], in experiment [16], in experiment [17] and in experiment [18] was “inactive” in each case. Besides, the Potency entry in [19] and in experiment [20] was “inactive” in each case.
In the case of `CN(CCOc1ccc(CC2SC(=O)NC2=O)cc1)c1ccccn1` (stereo not given), the Potency result in [1], in experiment [2], in experiment [3], in experiment [4], in [5] and in experiment [6] was “inactive” throughout. Besides, the Potency result in experiment [7], in experiment [8], in experiment [9], in experiment [10], in experiment [11] and in experiment [12] was “inactive” each time. The Potency entry in [13], in experiment [14], in [15], in experiment [16], in experiment [17] and in experiment [18] was “inactive” in each case. The Potency result in experiment [19] and in experiment [20] was “inactive” throughout.
For `CNS(=O)(=O)Cc1ccc2[nH]cc(CCN(C)C)c2c1`, the Potency entry in experiment [1], in [2], in experiment [3], in experiment [4], in [5] and in experiment [6] was “inactive” each time. Further, the Potency result in experiment [7], in experiment [8], in experiment [9], in experiment [10], in experiment [11] and in experiment [12] was “inactive” each time. The Potency result in [13], in experiment [14], in [15], in [16], in experiment [17] and in experiment [18] was “inactive” in each case. For the same compound, the Potency entry in [19] and in experiment [20] was “inactive” in each case.
Turning to `CN(C)CCc1c[nH]c2ccc(CS(=O)(=O)N3CCCC3)cc12`, the Potency entry in experiment [1], in experiment [2], in experiment [3], in experiment [4], in [5] and in experiment [6] was “inactive” in each case. Further, the Potency entry in experiment [7], in experiment [8], in [9], in experiment [10], in experiment [11] and in [12] was “inactive” each time. Moreover, the Potency result in experiment [13], in [14], in [15], in experiment [16], in experiment [17] and in experiment [18] was “inactive” in each case. In addition, the Potency result in [19] and in experiment [20] was “inactive” in each case.
For `C#CCN[C@@H]1CCc2ccccc21`, the Potency entry in experiment [1], in experiment [2], in experiment [3], in experiment [4], in experiment [5] and in experiment [6] was “inactive” throughout. Moreover, the Potency entry in experiment [7], in experiment [8], in experiment [9], in experiment [10], in experiment [11] and in experiment [12] was “inactive” in each case. Moreover, the Potency result in experiment [13], in experiment [14], in [15], in experiment [16], in [17] and in experiment [18] was “inactive” throughout. Besides, the Potency entry in experiment [19] and in experiment [20] was “inactive” throughout.
As to `COC(=O)Nc1nc2ccc(Sc3ccccc3)cc2[nH]1`, the Potency entry in experiment [1], in experiment [2], in experiment [3], in experiment [4], in experiment [5] and in experiment [6] was “inactive” each time. In addition, the Potency result in experiment [7], in experiment [8], in experiment [9], in experiment [10], in experiment [11] and in experiment [12] was “inactive” throughout. In addition, the Potency result in experiment [13], in [14], in experiment [15], in [16], in experiment [17] and in experiment [18] was “inactive” throughout. The Potency result in [19] and in [20] was “inactive” throughout.
Take `CC(C)NCC(O)c1ccc(NS(C)(=O)=O)cc1` (stereo not given): the Potency entry in experiment [1], in [2], in experiment [3], in [4], in experiment [5] and in experiment [6] was “inactive” throughout. The Potency entry in experiment [7], in [8], in [9], in experiment [10], in experiment [11] and in [12] was “inactive” each time. The Potency result in experiment [13], in experiment [14], in [15], in experiment [16], in experiment [17] and in experiment [18] was “inactive” throughout. Also, the Potency entry in experiment [19] and in experiment [20] was “inactive” each time.
On to `COc1ccc2cc3[n+](cc2c1OC)CCc1cc2c(cc1-3)OCO2`, for which the Potency in [1] is 1.07 µM (active); in [2] it was 1.35 µM (active); in experiment [3] it was 794 nM (active); in [4], 1.41 µM (active); in experiment [5], 708 nM (active); in experiment [6], 675 nM (active). Moreover, the Potency is 1.78 µM (active) in [7]; 1.12 µM (active) in experiment [8]; 3.16 µM (active) in experiment [9]; 1.26 µM (active) in experiment [10]; 562 nM (active) in experiment [11]; 447 nM (active) in experiment [12]. The Potency in [13] was 1 µM (active); in experiment [14], 2.24 µM (active); in experiment [15], 1.9 µM (active); in [16], 2.51 µM (active); in experiment [17], 1.26 µM (active); in experiment [18], 631 nM (active). Moreover, the values for the Potency in experiment [19] and in [20] were 1 µM (active) and 794 nM (active), respectively.
For `NC(=O)c1cccnc1`, the Potency entry in experiment [1], in [2], in [3], in experiment [4], in experiment [5] and in experiment [6] was “inactive” in each case. Also, the Potency result in [7], in [8], in experiment [9], in experiment [10], in [11] and in experiment [12] was “inactive” in each case. For the same compound, the Potency result in experiment [13], in experiment [14], in [15], in experiment [16], in experiment [17] and in experiment [18] was “inactive” each time. Further, the Potency entry in experiment [19] and in experiment [20] was “inactive” in each case.
With `N=C(N)c1ccc(OCCCCCOc2ccc(C(=N)N)cc2)cc1`, the Potency is 0.426 µM (active) in [1]; 1.69 µM (active) in [2]; 501 nM (active) in experiment [3]; 2 µM (active) in [4]; 794 nM (active) in [5]; 338 nM (active) in experiment [6]. In addition, the Potency was 1.26 µM (active) in [7]; 1 µM (active) in [8]; 2.51 µM (active) in experiment [9]; 1 µM (active) in experiment [10]; 631 nM (active) in experiment [11]; 1410 nM (active) in [12]. Moreover, the Potency was 1.41 µM (active) in experiment [13]; 0.355 µM (active) in experiment [14]; 0.953 µM (active) in experiment [15]; 0.708 µM (active) in [16]; 1.12 µM (active) in experiment [17]; 1580 nM (active) in experiment [18]. Besides, the Potency in experiment [19] was 1.41 µM (active); in experiment [20] it was 501 nM (active).

The values are drawn from PubChem BioAssay (NCATS).
